{"source": "PubChem BioAssay (Tox21)", "note": "Calls of active or inactive are those of the source. A call without a number means that no potency is given here. Calls follow the shape of the dose curve; as a rule, active = well fitted activation curve with a large enough effect in the repeat runs; inconclusive = weak or mixed curves; inactive = flat fitted curve, though single readings scatter. Potency is read from the fitted curve at half-maximal effect."}
{"assay": "A CellTox Green Cytotoxicity Assay to monitor cytotoxicity in HepG2 cells - 0 hour (AID 1224882); also: nearly all actives have a fitted effect of over 35% in size", "conditions": "CellTox Green fluorescence; series mostly up to 76.8 µM", "text": "National Center for Advancing Translational Sciences [NCATS]\nNIH Chemical Genomics Center [NCGC]\nU.S. Environmental Protection Agency [EPA]\nNational Institutes of Environmental Health Sciences [NIEHS]\nNational Toxicology Program [NTP]\nCell-based models are critical for drug discovery. Determining the natural cytotoxic effects resulting from test compounds is an essential research activity. A CellTox Green Cytotoxicity Assay to monitor cytotoxicity in real time of continues cell culture during 40 hours of the compound treatment was used to screen Tox21 10K library compounds in HepG2 cells. CellTox Green Cytotoxicity Assay is a nonlytic, homogeneous, biofluorescent method to measure cytotoxicity in cell culture after experimental manipulation. The assay system uses a proprietary asymmetric cyanine dye that is excluded from viable cells but preferentially stains the dead cell's DNA. […] Viable cells produce no appreciable increases in fluorescence. Therefore, the fluorescence signal produced by the binding interaction with dead cell DNA is proportional to cytotoxicity.\nThe mixture of HepG2 cell suspension and reagents were dispensed at 600cells/6 ul/well in 1536-well tissue culture treated black solid bottom plates using a Multidrop dispenser. After the assay plates were incubated at a 37 C/5% CO2 incubator for 5 hours, 23 nL of compounds dissolved in DMSO, positive and negative controls was transferred to the assay plate by a pintool work station. The plates were incubated at 37 C for 40 hours. The fluorescence intensity were measured at 0h, 8h, 16h, 24h, 32h and 40h time points using ViewLux plate reader during compound treatment."}
{"molecule": "CCCCCCCCCCCCCOC(=O)CCSCCC(=O)OCCCCCCCCCCCCC", "cytotoxicity": "4.63% [at 15.8 µM] (inactive)"}
{"molecule": "O=NN(CCCl)C(=O)NCCCl", "Potency": "5.35 µM (active)"}
{"molecule": "CC1=C2[C@@H]([C@H](C)CC[C@H]2/C=C(\\C)C(=O)O)[C@H](O)C1", "Potency": "inactive"}
{"molecule": "CC1CCc2nccnc21", "note": "(stereo not given)", "Potency": "inactive"}
{"molecule": "Nc1ccc(N=Nc2ccc(N)cc2)cc1", "Potency": "inactive"}
{"molecule": "CCSC(=O)N(CC)CC", "Potency": "inactive"}
{"molecule": "CNCc1ccc(NC(=O)c2c[nH]c3c2C(=O)CCC3)cc1", "Potency": "inactive"}
{"molecule": "CC(C)OC(=O)c1ccccc1C(=O)OC(C)C", "Potency": "inactive"}
{"molecule": "O=C(O)/C=C/c1ccc(O)c(O)c1", "Potency": "inactive"}
{"molecule": "Nc1ccc(S(=O)(=O)NCc2ccccc2)cc1", "Potency": "inactive"}
{"molecule": "Cc1cc([N+](=O)[O-])ccc1N", "Potency": "inactive"}
{"molecule": "Oc1ccc2c(c1)Cc1ccccc1-2", "Potency": "inactive"}
{"molecule": "CNC1CCCN(c2c(F)cc3c(=O)c(C(=O)O)cn(C4CC4)c3c2OC)C1", "note": "(stereo not given)", "Potency": "inactive"}
{"molecule": "CC[C@H]1OC(=O)[C@H](C)[C@@H](O[C@H]2C[C@@](C)(OC)[C@@H](O)[C@H](C)O2)[C@H](C)[C@@H](O[C@@H]2O[C@H](C)C[C@H](N(C)C)[C@H]2O)[C@](C)(O)C[C@@H](C)CN(C)[C@H](C)[C@@H](O)[C@]1(C)O", "Potency": "inactive"}
{"molecule": "Nc1ccn([C@H]2CS[C@@H](CO)O2)c(=O)n1", "Potency": "inactive"}
{"molecule": "C=CC(=O)O", "Potency": "inactive"}
{"molecule": "Cc1ccc(NC(=O)N(C)C)cc1NC(=O)N(C)C", "Potency": "inactive"}
{"molecule": "CCN(CC)C(=O)/C(C#N)=C/c1cc(O)c(O)c([N+](=O)[O-])c1", "Potency": "inactive"}
{"molecule": "Nc1nc2ccc(OC(F)(F)F)cc2s1", "Potency": "inactive"}
{"molecule": "CCCCCC", "Potency": "inactive"}
{"molecule": "CC1=CC[C@@]23C[C@@H]1C(C)(C)[C@@H]2CC[C@H]3C", "Potency": "inactive"}
{"molecule": "CC(C)C1CCC(C(=O)N[C@H](Cc2ccccc2)C(=O)O)CC1", "note": "(stereo not given in full)", "Potency": "inactive"}
{"molecule": "CCCC(=O)OC(=O)CCC", "Potency": "inactive"}
{"molecule": "O=C(CCS)OCC(COC(=O)CCS)(COC(=O)CCS)COC(=O)CCS", "Potency": "inactive"}
{"molecule": "COC(=O)C1=C(C)NC(C)=C(C(=O)OC(C)(C)CN(C)CCC(c2ccccc2)c2ccccc2)C1c1cccc([N+](=O)[O-])c1", "note": "(stereo not given)", "Potency": "inactive"}
{"molecule": "CC(=O)c1ccc[nH]1", "Potency": "inactive"}
{"molecule": "Cc1c(C2(c3cc(Br)c(O)c(Br)c3C)OS(=O)(=O)c3ccccc32)cc(Br)c(O)c1Br", "Potency": "inactive"}
{"molecule": "COc1ccc(-n2nc(C(F)F)cc2-c2ccc(S(C)=O)cc2)cc1", "note": "(stereo not given)", "Potency": "inactive"}
{"molecule": "CCO[Si](C)(CCCOCC1CO1)OCC", "note": "(stereo not given)", "Potency": "inactive"}
{"molecule": "c1ccc(CNc2ncnc3c2ncn3C2CCCCO2)cc1", "note": "(stereo not given)", "Potency": "inactive"}
{"molecule": "CCCCCCC(O)CCOC(C)=O", "note": "(stereo not given)", "Potency": "inactive"}
{"molecule": "CCCCCCCC/C=C/C(=O)O", "Potency": "inactive"}
{"molecule": "COC(CC(C)CCCC(C)(C)O)OC", "note": "(stereo not given)", "Potency": "inactive"}
{"molecule": "Cc1oc(=O)oc1COC(=O)[C@@H]1N2C(=O)[C@@H](NC(=O)[C@H](N)c3ccccc3)[C@H]2SC1(C)C", "Potency": "inactive"}
{"molecule": "Cc1ccc(N(CC2=NCCN2)c2cccc(O)c2)cc1", "Potency": "inactive"}
{"molecule": "CCC(=O)OCc1ccc(OC)cc1", "Potency": "inactive"}
{"molecule": "CC(C)CC(O)CC(C)C", "Potency": "inactive"}
{"molecule": "C/C(C=O)=C\\c1ccccc1", "Potency": "inactive"}
{"molecule": "O=C(O)c1cccc(C[C@@H]2COc3ccc(OCc4nc5cc(F)ccc5s4)cc3[C@@H]2O)c1", "Potency": "inactive"}
{"molecule": "CCOC(=O)c1c(N)sc2c1CCN(Cc1ccccc1)C2", "Potency": "inactive"}
